Several values for one entry are separate records, joined by “and”; a condition that tells them apart may be missing. Equal entries are not always repeated. Results filed as inconclusive are left out. Where a call stands in place of a potency, no number is given. Activity calls are given as the source filed them. Unless noted, calls come from the whole dose curve; as a rule, active = well fitted curve in the direction sought with a large enough effect in the repeat runs; inconclusive = weak or mixed curves; inactive = no such curve, though single readings can be large; an effect the other way counts as inactive or inconclusive. Positions of bridges follow the written chain, without caps; N, C: chain ends. Non-standard residues stand in square brackets, D forms with d. Residues, ends and D or L forms follow the SMILES beside them. Orn = NCCC[C@H](N)C(=O)O; Mpa = O=C(O)CCS
How the values were obtained:
[1] = qHTS assay for small molecule agonists of the p53 signaling pathway (AID 651631; calls by dose curve; note: nearly all actives have a fitted effect of over 15% in size; note: potency is the fitted concentration of half-maximal effect)
In short: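 Read-out is beta-lactamase FRET fluorescence measured 2 h after substrate addition at room temperature, in HCT-116 cells with a p53 response element-driven reporter exposed to compounds for 16 h at 37 °C.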

[2] = qHTS assay for small molecules that induce genotoxicity in human embryonic kidney cells expressing luciferase-tagged ATAD5 (AID 651632); note: nearly all actives have a fitted effect of over 15% in size; note: potency is the fitted concentration of half-maximal effect
In short: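 Luminescence read-out: after 16 hr compound exposure at 37C, ATAD5-luciferase HEK293T cells received Amplite, 30 min RT, then CCD imaging. A rise in signal marks genotoxic stress.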

[3] = qHTS assay for small molecule agonists of the p53 signaling pathway - cell viability (AID 651633; calls by dose curve;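 note: p53RE-bla HCT reporter cells with a stable beta-lactamase p53 reporter; series mostly up to about 83 µM; nearly all actives have a fitted effect of over 30% in size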)
In short: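 p53RE-bla cells were treated with compound for 16 hours at 37 C. Cytotoxicity was then measured as CellTiter-Glo luminescence after 30 min at room temperature.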

[4] = qHTS assay for small molecules that induce genotoxicity in human embryonic kidney cells expressing luciferase-tagged ATAD5 - cell viability (AID 651634; calls by dose curve; note: nearly all actives have a fitted effect of over 25% in size; note: potency is the fitted concentration of half-maximal effect)
In short: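 HEK293T ATAD5-luc cells, 2,000/well; compound 15.5 hr, 37C/5% CO2; CellTiter-Fluor 30 min, 37C; fluorescence read.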

[5] = qHTS assay for small molecule disruptors of the mitochondrial membrane potential - cell viability (AID 720634; calls by dose curve;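 note: human HepG2 liver cancer cells; series mostly up to about 83 µM; nearly all actives have a fitted effect of over 20% in size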)
In short: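 Luminescence from CellTiter-Glo (ATP content) gave viability in HepG2 cells, read in the same wells as the MMP dye assay after 1 hr compound exposure at 37 C.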

[6] = qHTS assay for small molecule disruptors of the mitochondrial membrane potential (AID 720635); note: potency is the fitted concentration of half-maximal effect
In short: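 HepG2 cells exposed to compound 1 hr at 37C, then Mito-MPS dye 30 min. Ratio read of aggregate (540/590 nm) versus monomer (490/535 nm) fluorescence.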

[7] = qHTS assay to test for compound auto fluorescence at 590 nm (red) in HepG2 cells (AID 720674)
In short: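 HepG2 cells, 2,000 per well in MEM with 10% FBS, attached overnight at 37 C, then got 23 nL compound or DMSO. After 1 hr at 37 C, 5% CO2, red fluorescence was read at 540/590 nm against Rose Bengal sodium as reference.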

[8] = qHTS assay to test for compound auto fluorescence at 535 nm (green) in HepG2 cells (AID 720675)
[9] = qHTS assay to test for compound auto fluorescence at 460 nm (blue) in HEK293 cells (AID 720678)
In short: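 Auto fluorescence in the blue band was quantified as triamterene equivalency. HEK293 cells were seeded at 2,000/well, dosed after a 4-5 hr attachment, and kept overnight at 37C before the 405/460 nm reading.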

[10] = qHTS assay to test for compound auto fluorescence at 590 nm (red) in HEK293 cells (AID 720679)
In short: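 Autofluorescence equivalency to Rose Bengal sodium, 540/590nm, in HEK293 cells exposed overnight to 23 nL compound per well.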

| Structure (SMILES) | Potency [1] | Potency [2] | Potency [3] | Potency [4] | Potency [5] | Potency [6] | Potency [7] | Potency [8] | Potency [9] | Potency [10] |
| --- | --- | --- | --- | --- | --- | --- | --- | --- | --- | --- |
| C=C1/C(=C\C=C2/CCC[C@]3(C)[C@@H]([C@H](C)OCCC(C)(C)O)CC[C@@H]23)C[C@@H](O)C[C@@H]1O | 11.9 µM (active) | inactive | inactive | inactive | inactive | inactive | inactive | inactive | inactive | inactive |
| CN1CC(O)c2cc(N=NC(N)=O)c(O)cc21 (configuration not stated) | inactive | inactive | inactive | inactive | inactive | inactive | inactive | inactive | inactive | inactive |
| CCOC(=O)CN[C@@H](C(=O)N1CC[C@H]1C(=O)NCc1ccc(/C(N)=N/O)cc1)C1CCCCC1 | inactive | inactive | inactive | inactive | inactive | inactive | inactive | inactive | inactive | inactive |
| N[C@@H](C(=O)N[C@@H]1C(=O)N2C(C(=O)O)=C(CSc3cn[nH]n3)CS[C@H]12)c1ccc(O)cc1 | inactive | inactive | inactive | inactive | inactive | inactive | inactive | inactive | inactive | inactive |
| CCN(CC)c1ccc(N=Nc2ccc(S(=O)(=O)N(C)C)cc2)c(S(=O)(=O)NCC[n+]2ccccc2)c1 | inactive | inactive | inactive | inactive | inactive | inactive | inactive | inactive | inactive | inactive |
| O=C(/C=C/c1cccc(F)c1)NC1CC1 | inactive | inactive | inactive | inactive | inactive | inactive | inactive | inactive | inactive | inactive |
| C[C@@H]1C/C=C/C=C/C=C/C=C/[C@H](O[C@@H]2O[C@H](C)[C@@H](O)[C@H](N)[C@@H]2O)C[C@@H]2O[C@](O)(C[C@@H](O)C[C@H]3O[C@@H]3/C=C/C(=O)O1)C[C@H](O)[C@H]2C(=O)O | inactive | inactive | inactive | inactive | inactive | inactive | inactive | – | inactive | inactive |
| CC(=O)OC[C@H]1O[C@@H](O[C@H]2[C@H](O)[C@@H](OC(=O)c3ccccc3C(=O)O)[C@H](O)O[C@@H]2COC(C)=O)[C@H](O)[C@@H](OC(=O)c2ccccc2C(=O)O)[C@@H]1O | inactive | inactive | inactive | inactive | inactive | inactive | inactive | inactive | inactive | inactive |
| C=C[C@]1(C)C[C@@H](OC(=O)CO)[C@]2(C)[C@H](C)CC[C@]3(CCC(=O)[C@H]32)[C@@H](C)[C@@H]1O | inactive | inactive | inactive | inactive | inactive | inactive | inactive | inactive | inactive | inactive |
| OC(CN1CCCCC1)c1cc(-c2ccccc2)on1 (configuration not stated) | inactive | inactive | inactive | inactive | inactive | inactive | inactive | – | inactive | – |
| CCOC(=O)Cc1cccc(-c2cc(CCCCCCc3ccc(O[C@H]4O[C@H](COC(C)=O)[C@@H](OC(C)=O)[C@H](OC(C)=O)[C@@H]4OC(C)=O)c(-c4cccc(CC(=O)OCC)c4)c3)ccc2O[C@H]2O[C@H](COC(C)=O)[C@@H](OC(C)=O)[C@H](OC(C)=O)[C@@H]2OC(C)=O)c1 | inactive | inactive | inactive | inactive | inactive | inactive | inactive | – | inactive | inactive |
| O=C(OCCO)c1ccccc1O | inactive | inactive | inactive | inactive | inactive | inactive | inactive | inactive | inactive | inactive |
| COC(=O)[C@H]1[C@H]2C[C@@H]3c4[nH]c5cc(OC)ccc5c4CCN3C[C@H]2C[C@H](OC)[C@@H]1OC | inactive | inactive | inactive | inactive | inactive | inactive | inactive | inactive | – | inactive |
| COc1ccc2c(=O)c(C)c(-c3ccccc3)oc2c1CN(C)C | inactive | inactive | inactive | inactive | inactive | inactive | inactive | inactive | inactive | inactive |
| C=C1CC2C3CCC4=CC(=O)C=C[C@]4(C)[C@@]3(F)[C@@H](O)C[C@]2(C)[C@@]1(O)C(=O)COC(C)=O (some centres not stated) | inactive | inactive | inactive | inactive | inactive | inactive | inactive | inactive | inactive | inactive |
| NCCCC[C@H](NC(=O)[C@@H]1CCCN1C(=O)[C@@H]1CSSC[C@H](NC(=O)CNC(=O)CNC(=O)CN)C(=O)N[C@@H](Cc2ccc(O)cc2)C(=O)N[C@@H](Cc2ccccc2)C(=O)N[C@@H](CCC(N)=O)C(=O)N[C@@H](CC(N)=O)C(=O)N1)C(=O)NCC(N)=O (H-GGGCYFQNCPKG-NH2; disulfide 4-9) | inactive | inactive | inactive | inactive | inactive | inactive | inactive | inactive | inactive | inactive |
| N[C@@H](C(=O)N[C@@H]1C(=O)N2C(C(=O)O)=C(Cl)CC[C@H]12)c1ccccc1 | inactive | inactive | inactive | inactive | inactive | inactive | inactive | inactive | inactive | inactive |
| CCOC(=O)CCC(=O)O[C@H]1[C@H](O[C@@H]2[C@@H](C)[C@H](O[C@H]3C[C@@](C)(OC)[C@@H](O)[C@H](C)O3)[C@@H](C)C(=O)O[C@H](CC)[C@@](C)(O)[C@H](O)[C@@H](C)C(=O)[C@H](C)C[C@@]2(C)O)O[C@H](C)C[C@@H]1N(C)C | inactive | inactive | inactive | inactive | inactive | inactive | inactive | – | inactive | inactive |

| Structure (SMILES) | Potency [1] | Potency [2] | Potency [3] | Potency [4] | Potency [5] | Potency [6] | Potency [7] | Potency [8] | Potency [9] | Potency [10] |
| --- | --- | --- | --- | --- | --- | --- | --- | --- | --- | --- |
| C[N+](C)(CCCCCC[N+](C)(C)C1c2ccccc2-c2ccccc21)C1c2ccccc2-c2ccccc21 | inactive | inactive | inactive | inactive | inactive | inactive | inactive | – | inactive | inactive |
| O=C(O)c1nc(=O)[nH]c(=O)[nH]1 | inactive | inactive | inactive | inactive | inactive | – | inactive | inactive | inactive | – |
| CO/N=C(\C(=O)N[C@@H]1C(=O)N2C(C(=O)OCOC(=O)C(C)(C)C)=C(/C=C\c3scnc3C)CS[C@H]12)c1csc(N)n1 | inactive | inactive | inactive | inactive | inactive | – | inactive | inactive | inactive | – |
| CCC(C)[C@@H](N)C(=O)O (some centres not stated) | inactive | inactive | inactive | inactive | inactive | – | inactive | inactive | inactive | – |
| CO[C@H]1[C@@H](O)[C@H](N)[C@@H](O[C@H]2O[C@H]([C@H](C)N)CC[C@H]2N)[C@H](O)[C@@H]1N(C)C(=O)CN | inactive | inactive | inactive | inactive | inactive | inactive | inactive | inactive | inactive | inactive |
| CC(=O)[C@]1(O)Cc2c(O)c3c(c(O)c2[C@@H](O[C@H]2C[C@H](N)[C@H](O)[C@H](C)O2)C1)C(=O)c1c(O)cccc1C3=O | 944 nM (active) and 2.37 µM (active) | 750 nM (active) and 944 nM (active) | inactive | 10.6 µM (active) and 11.9 µM (active) | inactive | 441 nM (active) and 5.31 µM (active) | inactive | – | inactive | inactive |
| CC(=O)O[C@H]1C[C@@H]2CC[C@@H]3[C@H](CC[C@@]4(C)[C@H]3C[C@H](N3CC[N+](C)(C)CC3)[C@@H]4OC(C)=O)[C@@]2(C)C[C@@H]1N1CC[N+](C)(C)CC1 | inactive | inactive | inactive | inactive | inactive | inactive | inactive | inactive | inactive | inactive |
| CC1CC(OC(=O)C(O)c2ccccc2)CC(C)(C)C1 (configuration not stated) | inactive | inactive | inactive | inactive | inactive | 13.3 µM (active) | inactive | inactive | inactive | inactive |
| CCOc1ccc(C[C@H]2NC(=O)CCSSC[C@@H](C(=O)N3CCC[C@H]3C(=O)N[C@@H](CCCN)C(=O)NCC(N)=O)NC(=O)[C@H](CC(N)=O)NC(=O)[C@H]([C@@H](C)O)NC(=O)[C@H]([C@@H](C)CC)NC2=O)cc1 ([Mpa][dY](Et)ITNCP[Orn]G-NH2; disulfide 1-6) | inactive | inactive | inactive | inactive | inactive | inactive | inactive | inactive | inactive | inactive |
| CCCC(CCC)C(N)=O | inactive | inactive | inactive | inactive | inactive | inactive | inactive | inactive | inactive | inactive |
| O.O=C([O-])CC([S-])C(=O)[O-].[Au+].[Na+].[Na+] (configuration not stated) | inactive | inactive | inactive | inactive | inactive | inactive | inactive | inactive | inactive | inactive |
| COC(=O)CCC(=O)CN | inactive | inactive | inactive | inactive | inactive | inactive | inactive | – | inactive | inactive |
| CC(=O)[C@@]1(O)CC[C@H]2[C@@H]3C=C(Cl)C4=CC(=O)[C@@H]5C[C@@H]5[C@]4(C)[C@H]3CC[C@@]21C | inactive | inactive | inactive | inactive | inactive | – | inactive | inactive | inactive | – |
| NCCC[C@H](N)C(=O)O | inactive | inactive | inactive | inactive | inactive | inactive | inactive | inactive | inactive | inactive |
| c1cnc2cc3c(cc2n1)[C@@H]1CNC[C@H]3C1 | inactive | inactive | inactive | inactive | inactive | inactive | inactive | inactive | inactive | inactive |
| CC(C)CN(C[C@@H](O)[C@H](Cc1ccccc1)NC(=O)O[C@H]1CO[C@H]2OCC[C@H]21)S(=O)(=O)c1ccc(N)cc1 | inactive | inactive | inactive | inactive | inactive | inactive | inactive | – | inactive | inactive |
| CN1[C@@H]2CCC[C@H]1CC(NC(=O)c1nn(C)c3ccccc13)C2 (some centres not stated) | inactive | inactive | inactive | inactive | inactive | inactive | inactive | inactive | inactive | inactive |
| Cc1onc(-c2ccccc2)c1C(=O)N[C@@H]1C(=O)N2[C@@H]1SC(C)(C)[C@@H]2C(=O)O | inactive | inactive | inactive | inactive | inactive | inactive | inactive | inactive | inactive | inactive |

From PubChem BioAssay (Tox21)
